Data from PubChem BioAssay AID651820 (National Center for Advancing Translational Sciences (NCATS), 2012).
Hit rate of the full screen: of about 340,000 compounds, about 12,000 (3.5%) were called active. Roughly 18% stayed inconclusive and do not appear here. The call rests on the fitted dose curve; in most records, active means well fitted inhibition curve with a large enough effect; inconclusive means small, poorly fitted or top-dose-only effect, or another doubt; inactive means no such curve, though single readings can be large or run the other way. The entries come from a sample that favours actives as a whole.

Assay: qHTS Assay for Inhibitors of Hepatitis C Virus (HCV)
Settings: Huh7.5.1 HCVcc-Cre infection, luciferase reporter, 44 h; series mostly up to 41.8 µM; activity change, negative = inhibition: at the top concentration
Description: Hepatitis C virus (HCV) infects about 200 million people in the world. Many infected people progress to chronic liver disease including cirrhosis with a risk of developing liver cancer. To date, there is no effective vaccine for hepatitis C. Current therapy based on interferon is only effective in about half of the patients and is associated with significant adverse effects. The fraction of people with HCV who can complete a successful treatment is estimated to be no more than 10 percent. Recent development of direct-acting antivirals against HCV, such as protease and polymerase inhibitors, is promising but still requires combination with peginterferon and ribavirin for maximal efficacy. In addition, these agents are associated with high rate of resistance and many have significant side effects. Due to the lack of a culture system for infectious HCV, the search for new HCV drugs has been greatly hampered. […] High-throughput screening (HTS) with an infectious HCV system would cover the complete spectrum of potentially druggable targets in all stages of HCV lifecycle, and would have more biological relevance than other cell-based assays. Moreover, targeting several key processes in the viral life cycle may not only increase antiviral efficacy; more importantly, it may also reduce the capacity of the virus to develop resistance to the compound. The goal of this project is to identify novel HCV inhibitors as new therapies for hepatitis C, using a highly sensitive and specific assay platform which is based on a HCV infectious cell culture system established in the laboratory and adapted for high-throughput HCV drug screen. NIH Chemical Genomics Center [NCGC] NIH Molecular Libraries Probe Centers Network [MLPCN] MLPCN Grant: MH095511 Assay Submitter (PI): Jake Liang, NIDDK
The assay will start with plating 1,000 cells/well in 3 µL volume and culture for 4 h. Then 23 nL of compounds from the library collection will be added to each well, followed by adding 2.5 µL of HCVcc-Cre virus (~ 0.5 moi) and further cultured for 44 h before the luciferase assay. A volume of 4.5 µL luciferase substrates will be added to each well and the plates will be incubated at room temperature for 15 min. and then read for 15 sec. for the luciferase activity
On the % scale 0 is the no-effect control and ±100 the full control effect.

Structure (SMILES)	activity change, negative = inhibition	Potency
COc1ccc(-c2c(-c3cc(OC)cc(OC)c3)n(C)c3ccc(-c4ccn[nH]4)cc23)cc1	–	11.2 µM (active)
C/C(=N\Nc1ccccc1)c1cccs1	3.85% (inactive)	–
O=C1C[C@@H]2c3c(cccc3CN1Cc1ccccc1)C[C@@H](O)[C@H]2O	9.7% (inactive)	–
C#CC(C)(C)NC(=O)CSc1nc2c(c(=O)n(C)c(=O)n2C)n1CCCC	-15.9% (inactive)	–
O=C(COC(=O)CNS(=O)(=O)c1ccc(F)c(F)c1F)NC1CCCC1	14.1% (inactive)	–
O=S(=O)(O)c1cc2onnc2c2ccccc12	8.72% (inactive)	–
CC(C)(C)c1ccc(S(=O)(=O)N2CCN(C(=O)c3ccc4c(c3)C(=O)N(Cc3ccncc3)C4=O)CC2)cc1	13.7% (inactive)	–
Cc1nn(-c2ccc([N+](=O)[O-])cc2)c(N)c1-c1ccccc1	-16.2% (inactive)	–
COc1ccc(-c2noc(CCC(=O)N3CCN(c4cccc(C)c4)CC3)n2)cc1	-3.79% (inactive)	–
O=C(O)c1ccccc1-c1ccccc1C(=O)Nc1nccs1	7.11% (inactive)	–
Cc1cccc(NC(=S)N2CCC(C(=O)c3ccc(F)cc3)CC2)c1	1.19% (inactive)	–
O=C(NCCCN1CCOCC1)c1ccc(N2CCCC2)c([N+](=O)[O-])c1	1.42% (inactive)	–
CC[C@]1(C(=O)OC)[C@H]2C(=O)N(Cc3ccccc3)C(=O)[C@H]2[C@H]2CN=C(SCc3ccc(C#N)cc3)N21	-29.6% [at 8.37 µM] (inactive)	–
c1ccc(-c2cc(-c3ccccc3)[nH]n2)cc1	-23.8% (inactive)	–
S=c1[nH]c2ccccc2c2ccccc12	–	11.2 µM (active)
CC1(C)CC(N2CCN(C(c3ccccc3)c3ccccc3)CC2)=CC(=[N+]2CCCCC2)C1	–	3.16 µM (active)
COc1ccc(OC)c(Nc2nc3ccccc3n3cnnc23)c1	–	10 µM (active)
CC1CCN(C(=O)COC(=O)CCC(=O)c2cccs2)CC1	-5.03% (inactive)	–
c1ccc(Cc2cc[n+](Cc3ccccc3)cc2)cc1	20.7% (inactive)	–
COc1ccc(/C=C/C(=O)c2ccc(OC)cc2O)cc1	1.23% [at 8.37 µM] (inactive)	–
Cc1ccc(S(=O)(=O)CCC(=O)OCC(=O)N(C)Cc2ccccc2)cc1	10.4% (inactive)	–
COCCCNC(=O)/C=C/c1ccc(OCc2c(F)cccc2Cl)cc1	-5.61% (inactive)	–
CC(C)CCNc1nc(N2CCCC2)c2c(c1C#N)CCN(C)C2	–	12.6 µM (active)
Cc1cc(C)n2nc(C(=O)OCC(=O)N(C)CC(=O)Nc3ccc(F)cc3)nc2n1	-0.618% (inactive)	–
CCc1c(Nc2ccccc2C)nc(N)[nH]c1=O	7.29% (inactive)	–
COc1ccc(Br)cc1/C=N/Nc1ccc(S(=O)(=O)Nc2ccccc2C(=O)O)cc1[N+](=O)[O-]	-16% (inactive)	–
Cc1ccc(N(Cc2cc(=O)[nH]c3ccccc23)C(=O)CCl)cc1	–	11.2 µM (active)
